CHO-K1 Ca antag = counter-screen for M1 antagonists: effect in parental CHO-K1 cells; ATP-induced calcium, Fluo-8 fluorescence; inhibition, % at 3 µM; actives 0.6% (n = 360,000);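 active = inhibition above a per-plate cutoff, the plate's mean sample inhibition plus 3 SD, cut at about 24% in these data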;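 also: 0% = DMSO plus EC80 ATP and 100% = DMSO alone without ATP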
CHO-K1 Ca ag = M1 agonist counterscreen hit in parental CHO-K1 cells. activation, % at 3 µM. actives 0.48% (n = 360,000). Fluo-8 calcium fluorescence; scaled to maximal ATP response, vehicle zero; in the data active = activation above about 15%;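 also: untransfected CHO-K1 host cells lacking M1 receptor as counterscreen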
M1 antag = human CHRM1 antagonism | P11229 | CHO-K1 hM1, Fluo-8 calcium fluorescence, ACh EC80 antagonist | inhibition, % at 3 µM | actives 1.3% (n = 360,000) | AID 588852;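 active = percent inhibition above its own plate's cutoff, namely the mean of that plate's compound wells plus 3 SD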;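 also: peak over basal fluorescence ratio during 140 s after agonist addition; 0% = ACh EC80 plus DMSO and 100% = DMSO alone without agonist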
Target sequence (P11229 whole entry, looked up): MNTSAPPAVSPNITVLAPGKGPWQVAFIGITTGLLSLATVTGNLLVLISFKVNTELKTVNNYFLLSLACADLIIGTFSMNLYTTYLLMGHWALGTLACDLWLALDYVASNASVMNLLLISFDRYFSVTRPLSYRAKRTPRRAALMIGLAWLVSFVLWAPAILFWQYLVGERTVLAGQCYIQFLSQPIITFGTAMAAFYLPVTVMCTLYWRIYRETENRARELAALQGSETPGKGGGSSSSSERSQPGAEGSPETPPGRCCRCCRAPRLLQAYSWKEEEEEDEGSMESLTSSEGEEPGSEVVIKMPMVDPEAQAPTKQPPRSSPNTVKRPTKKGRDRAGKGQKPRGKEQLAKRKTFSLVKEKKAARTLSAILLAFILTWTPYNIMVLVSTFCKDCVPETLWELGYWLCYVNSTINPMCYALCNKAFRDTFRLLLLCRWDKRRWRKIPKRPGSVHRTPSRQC
M1 PAM parental = nonselective activator or artifact in parental CHO-K1 calcium assay. AID 602247. ATP EC20, Fluo-8 calcium fluorescence; 0% at ATP EC20, 100% at ATP max. actives 0.02% (n = 360,000). activation, % at 3 µM;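 active = activation above the run cutoff, the mean activation of all test compounds plus 3 SD, cut at about 40% in these data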;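 also: peak over basal fluorescence ratio in a 140 s read after ATP addition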
CHRM1 agonist = agonists of human M1 muscarinic receptor; P11229; AID 588814; actives 0.33% (n = 360,000); activation, % at 3 µM; CHO-K1 hM1, Fluo-8 calcium fluorescence, agonist mode; 0% DMSO, 100% acetylcholine EC100;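 active = activation above the run's mean compound activation plus 3 SD, cut at about 16% in these data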;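 also: peak over basal fluorescence ratio within a 140 s kinetic read after compound addition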
M1 PAM = potentiates human M1 receptor response to acetylcholine; CHO-K1 hM1, Fluo-8 calcium fluorescence, ACh EC20; 0% = ACh EC20, 100% = maximal ACh; activation, % at 3 µM; actives 0.088% (n = 360,000); in the data active = activation above about 19%, passing the limit was not always enough
The depositor's hits bear a star. Most compounds without a hit are left out; they make up all but 2.4% or so of the library.

Cc1ccccc1C(=O)N1CCC(C(=O)N(C)CC(=O)Nc2cccc(F)c2)CC1 was read as CHO-K1 Ca antag -1, CHO-K1 Ca ag 0, M1 antag -13, M1 PAM parental -7, CHRM1 agonist -1 and M1 PAM -4.
`CCOC(=O)c1csc(-c2snnc2C)n1` gave CHO-K1 Ca antag 0, CHO-K1 Ca ag 17*, M1 antag -10, M1 PAM parental 10, CHRM1 agonist 3 and M1 PAM 3.
`OC(CNCCc1ccccc1)COc1ccc(OCC(O)CNCCc2ccccc2)cc1` (stereo not drawn) gave CHO-K1 Ca antag -3, CHO-K1 Ca ag 1, M1 antag 7, M1 PAM parental 17, CHRM1 agonist -8 and M1 PAM -4.
Screening CCC(C(=O)NC1CCCCCC1)c1ccccc1 (stereo not drawn) returned CHO-K1 Ca antag 11, CHO-K1 Ca ag 0, M1 antag 1, M1 PAM parental -25, CHRM1 agonist -8 and M1 PAM -4.
`COc1ccc(/C(O)=C2/C(=O)C(=O)N(c3ccccn3)C2c2cccc(Cl)c2)cc1` (stereo not drawn) gave CHO-K1 Ca antag 7, CHO-K1 Ca ag 0, M1 antag -25, M1 PAM parental 4, CHRM1 agonist 0 and M1 PAM 20.
For O=C(COC(=O)c1ccccc1[N+](=O)[O-])Nc1cccnc1Cl the results were CHO-K1 Ca antag -9, CHO-K1 Ca ag 1, M1 antag -11, M1 PAM parental 9, CHRM1 agonist -1 and M1 PAM 10.
CC1CCCN(CCCNC(=O)c2ccc(CS(=O)(=O)c3c(Cl)cccc3Cl)o2)C1 (stereo not drawn) was read as CHO-K1 Ca antag -10, CHO-K1 Ca ag 1, M1 antag 57*, M1 PAM parental 3, CHRM1 agonist -5 and M1 PAM -21.
For COc1cccc(C(=O)C2CCCN(Cc3ccc(OC)c(Cn4cncn4)c3)C2)c1 (stereo not drawn) the results were CHO-K1 Ca antag 0, CHO-K1 Ca ag 0, M1 antag 37*, M1 PAM parental -14, CHRM1 agonist -8 and M1 PAM -22.
Screening COc1cc(CNCCNC(=O)c2nonc2N)ccc1OCc1ccc(Cl)cc1 returned CHO-K1 Ca antag 1, CHO-K1 Ca ag 17*, M1 antag -2, M1 PAM parental 14, CHRM1 agonist 1 and M1 PAM 8.
For Cc1cccc(N(CC(=O)N2CCN(C)CC2)S(=O)(=O)c2ccccc2)c1 the results were CHO-K1 Ca antag 1, CHO-K1 Ca ag 0, M1 antag 7, M1 PAM parental 10, CHRM1 agonist -14 and M1 PAM -4.
Screening Cc1ccc(C2=CC(=O)CC(C)(C)C2)cc1 returned CHO-K1 Ca antag -22, CHO-K1 Ca ag 0, M1 antag -14, M1 PAM parental 16, CHRM1 agonist -8 and M1 PAM 14.
COc1ccc(OC)c2sc(N3CCN(c4ccccc4)CC3)nc12 was read as CHO-K1 Ca antag 28*, CHO-K1 Ca ag 0, M1 antag 9, M1 PAM parental -5, CHRM1 agonist 0 and M1 PAM 6.
COc1ccc(C2(c3ccc(OC)cc3)NC(=O)N(CC(=O)Nc3ccccc3)C2=O)cc1 was read as CHO-K1 Ca antag -6, CHO-K1 Ca ag 15*, M1 antag 3, M1 PAM parental 14, CHRM1 agonist 1 and M1 PAM 3.
S=c1[nH]nc(-c2ccncc2)n1/N=C/C=C/c1ccco1 was read as CHO-K1 Ca antag 3, CHO-K1 Ca ag 0, M1 antag 4, M1 PAM parental 14, CHRM1 agonist -4 and M1 PAM 5.
`CCOC(=O)CN1C(=O)N[C@@H](c2cccc(F)c2)C(C(=O)OC)=C1C` gave CHO-K1 Ca antag -7, CHO-K1 Ca ag -1, M1 antag 8, M1 PAM parental 5, CHRM1 agonist -5 and M1 PAM -3.
Screening Cc1c(NC(=O)c2nn3c(C(F)(F)F)cc(-c4ccccc4)nc3c2Cl)c(=O)n(-c2ccccc2)n1C returned CHO-K1 Ca antag 16, CHO-K1 Ca ag 2, M1 antag 21, M1 PAM parental -12, CHRM1 agonist -6 and M1 PAM -14.
Screening CC(=O)OCCn1c2nc(=O)[nH]c(=O)c-2nc2cc(C)c(C)cc21 returned CHO-K1 Ca antag 38*, CHO-K1 Ca ag 186*, M1 antag 38*, M1 PAM parental -12, CHRM1 agonist 202* and M1 PAM -27.
CC(C)c1ccc(NC(=O)C2(C)Cc3c(-c4ccccc4)ccnc3O2)cc1 (stereo not drawn) was read as CHO-K1 Ca antag -3, CHO-K1 Ca ag 1, M1 antag -3, M1 PAM parental 12, CHRM1 agonist -4 and M1 PAM -1.
COC(=O)c1cc(NC(=O)Cc2cccs2)cc(C(=O)OC)c1 was read as CHO-K1 Ca antag -2, CHO-K1 Ca ag 0, M1 antag -2, M1 PAM parental -1, CHRM1 agonist -1 and M1 PAM 2.
For CC(Oc1cccc(Cl)c1)C(=O)Nc1ccc(S(=O)(=O)NC2=NCCCCC2)cc1 (stereo not drawn) the results were CHO-K1 Ca antag -8, CHO-K1 Ca ag 12, M1 antag -8, M1 PAM parental 3, CHRM1 agonist 12 and M1 PAM 7.
`O=C(CSc1nn(-c2ccccc2)c(=S)s1)Nn1cnnc1` gave CHO-K1 Ca antag -4, CHO-K1 Ca ag 0, M1 antag -10, M1 PAM parental 6, CHRM1 agonist -1 and M1 PAM 3.
For CCN(CC)CCCOC(=O)C1(c2ccccc2)CCCC1 the results were CHO-K1 Ca antag -3, CHO-K1 Ca ag 1, M1 antag 99*, M1 PAM parental 1, CHRM1 agonist -5 and M1 PAM -19.
O=C(CCCN1CCC(C(=O)c2ccc(F)cc2)CC1)c1ccc(F)cc1 was read as CHO-K1 Ca antag -4, CHO-K1 Ca ag 4, M1 antag 89*, M1 PAM parental 9, CHRM1 agonist -9 and M1 PAM -28.
Screening CCOC(=O)Cn1c(=O)oc2cc(S(=O)(=O)NC3CCCCC3)ccc21 returned CHO-K1 Ca antag 16, CHO-K1 Ca ag 1, M1 antag 32*, M1 PAM parental -3, CHRM1 agonist -1 and M1 PAM -20.
`O=C(Nc1ccc(N2CCCC2)cc1)c1cc(Br)ccc1Cl` gave CHO-K1 Ca antag 2, CHO-K1 Ca ag 0, M1 antag 53*, M1 PAM parental -10, CHRM1 agonist -8 and M1 PAM -28.
For COc1ccc(C2CC(=O)c3c(O)cc(O)cc3O2)cc1O (stereo not drawn) the results were CHO-K1 Ca antag 14, CHO-K1 Ca ag 1, M1 antag 28*, M1 PAM parental -13, CHRM1 agonist -2 and M1 PAM -18.
`COc1ccc(-c2cn(-c3ccc(OC)cc3)c3[n+]2-c2ccccc2CC3)cc1` gave CHO-K1 Ca antag 9, CHO-K1 Ca ag 1, M1 antag 21, M1 PAM parental 14, CHRM1 agonist -15 and M1 PAM -13.
